SUMO Mot1 rescue – blocks SUMOylation pathway, rescuing yeast Mot1-301 growth; AID 2716; growth rescue, % at 18.8 µM; S. cerevisiae Mot1-301 growth rescue, ATP luminescence, 38.5C; percent above DMSO median, 100 means doubled; hit rate 1% among 320,000;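 active means every valid replicate shows activation above 250% relative to neutral control wells; inactive means the rest, any valid replicate at or below 250%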;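 further: OY570 slx delta 5 strain wells were the positive control but not used for scaling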
ALR inh – inhibitors of human sulfhydryl oxidase ALR | P55789 | purified ALR, DTT oxidation, H2O2 HRP-luminol luminescence | inhibition, % (test concentration not listed) | hit rate 3.8% among 290,000 | AID 485317;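 active means mean replicate inhibition above about 79%, with every replicate also reaching it, limit read from the data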
Target sequence (P55789 whole entry, looked up): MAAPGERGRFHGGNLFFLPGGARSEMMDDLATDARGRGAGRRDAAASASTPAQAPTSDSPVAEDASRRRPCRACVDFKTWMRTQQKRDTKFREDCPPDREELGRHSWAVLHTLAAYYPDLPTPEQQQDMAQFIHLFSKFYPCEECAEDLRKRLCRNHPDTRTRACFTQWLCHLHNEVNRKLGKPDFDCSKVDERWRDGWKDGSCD
AI-2 QS modul – modulators of Vibrio harveyi AI-2 quorum sensing system | Vibrio harveyi JMH597 AI-2 luminescence/OD600 ratio, 9 h; active compounds read low; strain lacks LuxN and CqsS sensors; 0 = neutral-control median | activity change, % at 7.5 µM | hit rate 0.4% among 300,000 | AID 2094; in the data active means activity change below about -75%, passing the limit was not always enough;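 further: luminescence divided by OD600 gain over 9 h not by final OD600 alone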
HIF activator – HIF pathway transcriptional activation; U2OS HRE-luciferase reporter, luminescence; normalized: DMSO 0%, desferrioxamine 100%; activation, % at 7.5 µM (by protocol); hit rate 0.32% among 300,000; AID 1910;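 active means mean activation of at least 10% of the iron chelator positive control signal, with at least half of replicates also reaching 10%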
Numbers without * were called inactive. Rows were chosen to be rich in hits. Some 4.8% of all compounds tested hit in one or more screens of this group.

COC1CCCCC1Nc1cc(C)cc(C)c1 (stereo unspecified) was read as SUMO Mot1 rescue 31, ALR inh 2, AI-2 QS modul 8 and HIF activator 0.
COc1ccc(NC(=O)Nc2ccc3c(c2)OCO3)c(C)c1 was read as SUMO Mot1 rescue -12, ALR inh -10, AI-2 QS modul 23 and HIF activator 1.
`CC1CCN(Cc2c(C(=O)N/N=C/c3cc(Br)ccc3O)nnn2-c2nonc2N)CC1` gave SUMO Mot1 rescue -19, AI-2 QS modul -23 and HIF activator 53*.
For CCOc1cc(/C=N/NC(=O)CCCC(=O)NC2CCCCC2)ccc1O the results were SUMO Mot1 rescue 12, ALR inh 99*, AI-2 QS modul 30 and HIF activator 0.
`O=C(O)CCN1C(=O)CC(N2C(=O)/C(=C/c3ccc(Cl)cc3)SC2=S)C1=O` (stereo unspecified) gave SUMO Mot1 rescue -4, ALR inh 98*, AI-2 QS modul 11 and HIF activator 0.
COC(=O)c1ccc(N=Nc2ccccc2)cc1 was read as SUMO Mot1 rescue 21, ALR inh -164, AI-2 QS modul 11 and HIF activator 5.
For O=C(CSCc1ccc(Cl)cc1)Nc1ccccc1O the results were SUMO Mot1 rescue 4, ALR inh -9, AI-2 QS modul -60 and HIF activator 0.
Screening O=[N+]([O-])c1ccc(-c2cn(-c3ccccc3F)c(=S)[nH]2)cc1 returned SUMO Mot1 rescue 19, ALR inh 84*, AI-2 QS modul 12 and HIF activator 2.
`Nc1ccc(S(=O)(=O)Nc2nccc(/C=C/c3cccc(Br)c3)n2)cc1` gave SUMO Mot1 rescue -3, ALR inh 4, AI-2 QS modul 24 and HIF activator -2.
Screening CC(C)(C)c1ccc(OCC(=O)N/N=C/C2CC=CCC2)cc1 (stereo unspecified) returned SUMO Mot1 rescue -16, AI-2 QS modul 24 and HIF activator 0.
`COc1ccccc1C1NC(=O)NC(C)=C1C(=O)OC1CCC(C)CC1` (stereo unspecified) gave SUMO Mot1 rescue 2, ALR inh -8, AI-2 QS modul 16 and HIF activator -3.
`CC(=O)Nc1ccc(NC(=O)COC(=O)[C@@H]2CCCN2C(=O)c2cccs2)cc1` gave SUMO Mot1 rescue -3 and ALR inh 3.
For O=C(CC(c1ccccc1)c1ccccc1)Nc1ccc(O)cc1 the results were SUMO Mot1 rescue 214, ALR inh 99*, AI-2 QS modul 29 and HIF activator -2.
Cc1cc(C)c(S(=O)(=O)Nc2ccccc2C(=O)N2CCCC2)c(C)c1 was read as SUMO Mot1 rescue -12, ALR inh -6, AI-2 QS modul 15 and HIF activator 0.
Screening CC(=O)c1ccc(C(=O)Nc2nnc(-c3ccc(Cl)cc3)o2)cc1 returned SUMO Mot1 rescue -7, ALR inh -1, AI-2 QS modul inconclusive and HIF activator 0.
`Clc1ccccc1N/N=C/c1ccc2c(c1)OCO2` gave SUMO Mot1 rescue 165, ALR inh 99*, AI-2 QS modul 17 and HIF activator 4.
Clc1cc(Br)ccc1NCc1cccnc1 was read as SUMO Mot1 rescue 156, ALR inh 5, AI-2 QS modul 19 and HIF activator 1.
Screening Cn1nc(-c2ccc(Cl)cc2)c2cc(C(=O)NCC3CCCO3)sc21 (stereo unspecified) returned SUMO Mot1 rescue -4, ALR inh 93* and AI-2 QS modul 6.
O=C(/C=C/c1ccc(O)c(O)c1)OC1C(O)CC(OC(=O)/C=C/c2ccc(O)c(O)c2)(C(=O)O)CC1O (stereo unspecified) was read as SUMO Mot1 rescue -12, ALR inh 99*, AI-2 QS modul 6 and HIF activator 0.
`CCSc1nnc(NC(=O)CCNC(=O)c2ccccc2Cl)s1` gave SUMO Mot1 rescue 19 and ALR inh -1.
CCCCc1nnc(NC(=O)CSc2nc(O)c(Cc3ccccc3)c(=O)[nH]2)s1 was read as SUMO Mot1 rescue -1, ALR inh 99*, AI-2 QS modul 42 and HIF activator 0.
Screening CC(=O)C1=C(O)C(=O)N(Cc2ccccc2)C1c1ccc(N(C)C)cc1 (stereo unspecified) returned SUMO Mot1 rescue 159, ALR inh 96*, AI-2 QS modul -2 and HIF activator -3.
For COc1ccc(C(=O)NC(=S)N2CCN(c3ccccc3O)CC2)cc1 the results were SUMO Mot1 rescue 6 and ALR inh 99*.
For O=C(CCSCCC(=O)NCc1ccco1)NCc1ccco1 the results were SUMO Mot1 rescue 7, ALR inh 5 and HIF activator 0.
COC(=O)c1c(C)noc1-c1snnc1C was read as SUMO Mot1 rescue 16, ALR inh -4, AI-2 QS modul 22 and HIF activator 1.
For Nc1nc(N)nc(-c2cc(O)ccc2O)n1 the results were SUMO Mot1 rescue 8 and ALR inh 91*.
`Cc1cc(-c2n[nH]c(=S)n2/N=C/C(Cl)=C/c2ccccc2)n[nH]1` gave ALR inh 96*, AI-2 QS modul 61 and HIF activator 6.
O=C(Cn1c(=O)oc2ccccc21)N1CCOCC1 was read as SUMO Mot1 rescue 8, ALR inh 1, AI-2 QS modul 11 and HIF activator 0.
Screening O=C1CSC(c2cccnc2)N1c1ccc(F)cc1 (stereo unspecified) returned SUMO Mot1 rescue -19, ALR inh 99*, AI-2 QS modul 6 and HIF activator 0.
Screening N#CC1=C(N)Nc2ncnn2C1c1ccccc1 (stereo unspecified) returned SUMO Mot1 rescue 121, ALR inh 1, AI-2 QS modul 35 and HIF activator 0.
CC1(C)OC(=O)N(NCc2ccccc2)C1(C)O (stereo unspecified) was read as SUMO Mot1 rescue -5, ALR inh -11, AI-2 QS modul 21 and HIF activator -1.
For CN(C)c1ccc(N=Nc2ccc(S(=O)(=O)O)cc2)c2ccccc12 the results were SUMO Mot1 rescue -14, ALR inh 99*, AI-2 QS modul 12 and HIF activator 0.
Nc1c(Cl)ncnc1NCCc1ccc(O)cc1 was read as SUMO Mot1 rescue -14, ALR inh 90*, AI-2 QS modul -17 and HIF activator 0.
NC(=O)N/N=C/c1sc(N2CCCCC2)nc1-c1cccs1 was read as SUMO Mot1 rescue 223, ALR inh 97*, AI-2 QS modul 13 and HIF activator 1.
`Cc1cc(C(=O)Nc2nc3c(C)cccc3s2)c(C)o1` gave SUMO Mot1 rescue -3, ALR inh 95*, AI-2 QS modul 8 and HIF activator 1.
CN(C(=O)CN1CCCCCC1)c1c(N)n(Cc2ccccc2)c(=O)[nH]c1=O was read as SUMO Mot1 rescue -2.
Nc1nnnn1/N=C/c1cccc(O)c1 was read as SUMO Mot1 rescue -7, ALR inh 3, AI-2 QS modul 18 and HIF activator 0.
Screening CSc1ccc(C2C(C(=O)c3ccco3)=C(O)C(=O)N2c2nnc(SC)s2)cc1 (stereo unspecified) returned SUMO Mot1 rescue -3, ALR inh 98* and AI-2 QS modul 23.

Screens (PubChem)
